# Screening results from PubChem.
# Shown are actives, neighbours in structure and some others; about 2.1% of the full set was active somewhere.
# aSyn yeast inh = qHTS of alpha-syn Inhibitors; Yeast expressing alpha-synuclein, growth rescue, BacTiter-Glo, 24 h; Potency, µM (series often up to 46.1 µM), inactives show at the highest dose growth rescue (activation), hits mostly activators; actives 0.14% (n = 370,000); note: % of control where 0% means no effect; nearly all actives have a fitted effect of over 65% in size
#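 Readout is rescue of growth in alpha-synuclein-expressing yeast, so inhibitors of toxicity appear as activators. Growth after 24 hr at 30 deg C in galactose medium is quantified by luminescence.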
# TDP43 rescue = qHTS of TDP-43 Inhibitors. Potency, µM (series often up to 46.1 µM), for inactives: top-dose growth rescue (activation), most hits filed as activators. AID 652104, 2013. actives 1.8% (n = 410,000). TDP-43 expressing yeast growth rescue, BacTiter-Glo, 24 h; note: % of control where 0% means no effect; nearly all actives have a fitted effect of over 50% in size
#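 Growth rescue of TDP-43-toxic yeast measured as ATP luminescence (BacTiter-Glo). Cells grown to mid-log in raffinose, induced in galactose at OD600=0.02, exposed to compound 24 hr at 30 deg C.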
# FUS yeast rescue = qHTS for Suppressors of FUS Proteinopathy: Primary screen using FUS-linked yeast assay | S. cerevisiae FUS-expressing, growth rescue, OD600, 24 h | Potency, µM (highest dose often 76.6 µM), usual class: activators | actives 0.24% (n = 390,000);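 note: plate controls were DMSO vehicle for no effect and reference control for full effect; nearly all actives have a fitted effect of over 55% in size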
#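 Absorbance at 600 nm, taken 24hr after compound addition, measured rescue of FUS-yeast growth at 30C. Induction used 2% galactose with seeding at OD 0.005. Controls: CP55940 from 92uM final, DMSO only.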
# Abeta rescue = qHTS for compounds that reverse cellular toxicity of Amyloid beta (A-beta) peptide in yeast: Primary Screen. yeast expressing A-beta42, growth rescue, OD600, 48 h; response scale: 0% DMSO, 100% iron-clioquinol control. Potency, µM (highest dose often 46.1 µM), hits mostly activators. actives 0.063% (n = 410,000); note: nearly all actives have a fitted effect of over 55% in size
#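 Yeast A-beta toxicity model in growth medium with pinned compounds, 48 h at 30 C; growth read as absorbance at 600 nm. Normalized to FeCl3/clioquinol equimolar mix (positive) and DMSO (negative).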
# Numbers without * were called inactive; i = inactive; ? = inconclusive; . = not tested or not shown; [ ] = another dose, or the depositor's remark. Calls come from the whole dose curve; as a rule, active = well fitted curve in the direction sought with a large enough effect; inconclusive = small, poorly fitted or top-dose-only effect, or another doubt; inactive = no such curve, though single readings can be large; an effect the other way counts as inactive or inconclusive. Potency is the fitted concentration of half-maximal effect.
SMILES,aSyn yeast inh,TDP43 rescue,FUS yeast rescue,Abeta rescue
CCOC(=O)c1cc(-c2ccccc2)nn1CC1CC(c2ccc(Cl)cc2)=NO1 (stereo unspecified),9.1%,?,i,i
c1ccc(CSc2nnc(-c3cccs3)n2Cc2ccco2)cc1,12.8%,17.8µM*,i,i
COc1ccc(Br)cc1-c1noc(-c2ccccc2F)n1,3.0%,5.6%,.,i
Cc1ccc(C(=O)NCC(c2cccnc2)N2CCc3ccccc3C2)cc1C (stereo unspecified),.,15.3%,i,i
CCN(CC)C(=O)CSc1nc2cc3c(cc2c(=O)n1CCCC(=O)NCc1ccc(OC)cc1)OCO3,-1.9%,-3.2%[9.22 µM],i,i
Cc1ccc(CSc2nc(=O)c3c(C)cc(C)nc3n2C2CC2)cc1,.,3.16µM*,?,i
COc1cc(/C=C/C(=O)OCC(=O)Nc2cc(S(=O)(=O)N3CCOCC3)ccc2Cl)cc(OC)c1OC,5.1%,9.1%,?,i
COc1ccc(Nc2nnc(SCC(=O)NC3CC3)s2)cc1,2.2%,9.5%,i,i
CCOC(=O)c1sc(NNC(=O)c2ccc(F)cc2)nc1C,?,14.1µM*,i,?
O=C(Cc1ccccc1[N+](=O)[O-])OCC(=O)c1ccccc1Br,1.9%,12.6µM*,i,i
COc1cccc(C(=O)Nc2ccc(-n3nncc3-c3ccccc3)cc2)c1,.,35.5µM*,?,i
Cc1ccc(C)c(N2CCN(C(=O)NCc3noc4ccc(C)cc34)CC2)c1,.,?,i,i
COc1ccc(-c2cc3c(c4c2ccn4C)C2CCC3C2)cc1 (stereo unspecified),-7.4%,35.5µM*,i,i
CCOC(=O)C1CCCN(C(=O)c2sc3nc(-c4ccc(F)cc4)cn3c2C)C1 (stereo unspecified),3.6%,8.91µM*,.,i
Cc1cccc(NC(=O)c2nc[nH]c2C(=O)N[C@@H](Cc2ccccc2)C(=O)OC(C)(C)C)c1,26.3%,3.0%,?,i
Cc1ccc(-c2nnc3n2N=C(c2ccccc2Br)CS3)cc1,-5.6%,6.1%,i,i
CC(c1ccccc1)n1cc2c(c1-c1ccccc1Br)c(=O)n(C)c(=O)n2C (stereo unspecified),.,14.1µM*,?,i
CC1CCCN(CCOCCOc2ccc(Br)cc2Cl)C1 (stereo unspecified),16.7%,-16.1%,i,i
O=C(O)c1ccc(Nc2nc(-c3ccccc3)nc3ccccc23)cc1,-18.0%,22.4µM*,i,i
Fc1ccc(-n2cnnn2)c(F)c1,-7.9%,-28.9%,i,i
CN(C)c1nc(SCCOC(=O)Nc2ccccc2)nc(N(C)C)n1,1.3%,3.16µM*,.,i
COc1ccccc1OCCn1cc(/C=N/NC(=O)c2ccncc2)c2ccccc21,10.2%,12.6µM*,i,i
Cc1ccc(S(=O)(=O)N2CCCC2C(=O)Nc2nc3ccccc3s2)cc1 (stereo unspecified),11.5%,6.8%,i,i
C=CC[C@@H](CC(=O)N[C@@H](CO)Cc1ccccc1)C(=O)N[C@@H](C)COC(=O)[C@@H](CC=C)Cc1ccc(F)cc1,-2.4%,8.0%,17.8µM*,i
CSc1ccc(S(=O)(=O)NCc2ccccc2C)cc1,5.9%,14.1µM*,i,i
SMILES,aSyn yeast inh,TDP43 rescue,FUS yeast rescue,Abeta rescue
CCOc1ccc(-c2[nH]ncc2-c2ccc(OC)c(OC)c2)c(O)c1,-4.1%,-6.4%,?,i
COc1ccc(C(=O)N2CCN(c3ccccc3OC)CC2)cc1,10.4%,?,i,i
COC(=O)c1ccc(Nc2nc(-c3ccc(C)cc3)nc3ccccc23)cc1,.,14.1µM*,i,i
CCc1cccc(CC)c1NC(=S)Nc1ccccc1,-3.5%,-25.0%[0.397 µM],i,14.1µM*
c1ccc(Sc2ncnc3c2oc2ccccc23)cc1,-1.0%,12.6µM*,i,i
O=C(NCCN1C(=O)S/C(=C\c2cccc(Cl)c2Cl)C1=O)C1=COCCO1,1.9%,3.98µM*,i,i
CC(OC(=O)/C=C/c1ccco1)C(=O)Nc1cccc([N+](=O)[O-])c1 (stereo unspecified),0.0%,10.8%,.,i
Cn1c(=O)c2c(SCC(=O)N3CCCc4ccccc43)nc(CC(C)(C)C)nc2n(C)c1=O,-0.3%,21.5%,i,i
Cc1nc(NCc2ccccn2)c2c3c(sc2n1)CCCC3,-0.4%,21.9%,i,i
O=C(C(=O)N1CCC(Cc2ccccc2)CC1)c1cccs1,7.2%,23.0%,i,i
Cc1sc2ncnc(N(C)C3CCCCC3)c2c1C,5.0%,15.8µM*,i,i
COc1ccc(NC(=O)c2sccc2-n2cccc2)cc1,-3.0%,12.6µM*,i,i
O=C(c1ccc(COc2c(F)c(F)cc(F)c2F)o1)N1CCN(c2ccccc2)CC1,3.5%,22.4µM*,i,i
CCN(CC)c1ccc(CNc2nnnn2C)cc1,-0.6%,-13.1%,i,i
O=C(CSc1nccn1Cc1ccccc1)NCc1ccc(F)cc1,7.7%,3.8%,i,i
c1ccc(OCc2nc(-c3ccncc3)no2)cc1,3.7%,11.2µM*,i,i
COc1cccc(CN2C(=O)[C@@H]3Cc4c([nH]c5ccccc45)C(C)(C)N3C2=O)c1,.,.,?,10µM*
Cc1nc(NC(=O)c2c(-c3ccccc3)c(-c3ccccc3)nn(C)c2=O)sc1C,.,0.0%,i,i
CC(=O)N1CCc2cc(S(=O)(=O)NC(CC(C)C)C(=O)Nc3cc(C)cc(C)c3)ccc21 (stereo unspecified),.,13.6%,i,i
CN(C)C(=O)c1cccc(-c2cccc(-c3nc(C(=O)NCc4ccccc4)cc4c3[C@@H](CCO)N(S(=O)C(C)(C)C)C4)c2)c1 (stereo partly specified),3.9%,18.3%,35.5µM*,i
CC(/C=C/c1ccccc1)=N\NC(N)=S,0.4%,12.6µM*,i,i
CCOC(=O)c1cccc(C2=CC(=O)C[C@H](c3ccc(OC)c(OC)c3)C2)c1,0.7%,22.4µM*,?,i
CCc1nc2ccc(C(=O)Nc3cc(-c4ccccc4)ccc3OC)cn2c1N(C)CCCc1ccccc1,-14.4%,20µM*,?,i
C=CCn1c(COc2ccc(Cl)cc2)nnc1SCc1ccc(C#N)cc1,?,?,i,i
CCN1CCN(C(=O)c2ccc(CS(=O)Cc3ccc(C)cc3)o2)CC1 (stereo unspecified),4.4%,3.3%,i,i
CCOC(=O)C1=CN(Cc2cccc(F)c2)S(=O)(=O)N(CC)C1c1ccc(C(F)(F)F)cc1 (stereo unspecified),0.4%,1.0%,i,i
CC(=O)OC[C@@H]1CN(Cc2ccccc2)C[C@H](n2cnc3c(N4CCN(c5ccccc5)CC4)ncnc32)O1,0.4%,17.8µM*,i,i
COc1ccccc1Cn1c(C)c(C(=O)NCc2ccc3c(c2)OCCO3)sc1=O,0.3%,0.0%,?,i
CN(CC(=O)Nc1ccccc1Cl)C(=O)CSc1nncs1,3.0%,-24.6%,i,i
